# From paper PMC7862700, “An all-to-all approach to the identification of sequence-specific readers for epigenetic DNA modifications on cytosine”
# What was measured:
# Assay in all cases: DAPPL (digital affinity profiling via proximity ligation, sequencing); 10 mM Tris-HCl pH 7.5, 50 mM NaCl, 1 mM DTT, 4% glycerol, room temperature, 30 min; GST-TFs on glutathione beads, 16-mer random dsDNA library, 0.1% formaldehyde crosslink after washing; high values mean tight binding
# [1] = molecular target: T1, FLI1 (Homo sapiens, UniProt Q01543 1-452); settings: protein: recombinant; tags: N-terminal GST; dsDNA, one strand shown
# T1 sequence: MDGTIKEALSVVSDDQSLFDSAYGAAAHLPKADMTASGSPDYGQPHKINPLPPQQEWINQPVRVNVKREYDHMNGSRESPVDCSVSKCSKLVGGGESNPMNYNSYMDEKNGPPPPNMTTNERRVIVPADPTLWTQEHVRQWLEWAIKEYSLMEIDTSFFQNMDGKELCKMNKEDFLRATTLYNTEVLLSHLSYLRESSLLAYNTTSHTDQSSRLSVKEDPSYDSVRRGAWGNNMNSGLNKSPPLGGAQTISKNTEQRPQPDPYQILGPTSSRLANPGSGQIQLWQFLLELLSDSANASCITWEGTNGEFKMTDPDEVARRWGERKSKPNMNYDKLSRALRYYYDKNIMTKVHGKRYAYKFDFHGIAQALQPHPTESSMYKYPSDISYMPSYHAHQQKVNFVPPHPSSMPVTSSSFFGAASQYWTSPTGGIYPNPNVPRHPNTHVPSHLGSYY
# Procedure, shortened: (§1)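 Binding signal is each hexamer's read frequency for a factor divided by its frequency in the tag-only sample. The factors were GST-fused human transcription factors from yeast, captured on glutathione beads, DNA-barcoded and pooled with that sample. Pools were incubated with 200 nmole of a random double-stranded 16-mer DNA library in Tris/NaCl/DTT/glycerol buffer at room temperature for 30 min, then washed, crosslinked with 0.1% formaldehyde, proximity-ligated with BsaI/T4 ligase (1 h, 37 °C), PCR-amplified and sequenced on an Illumina NextSeq500.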
# [2] = molecular target: T2, ELK4 (Homo sapiens, UniProt P28324-2 1-405); settings: protein: recombinant; tags: N-terminal GST; dsDNA, one strand shown
# T2 sequence: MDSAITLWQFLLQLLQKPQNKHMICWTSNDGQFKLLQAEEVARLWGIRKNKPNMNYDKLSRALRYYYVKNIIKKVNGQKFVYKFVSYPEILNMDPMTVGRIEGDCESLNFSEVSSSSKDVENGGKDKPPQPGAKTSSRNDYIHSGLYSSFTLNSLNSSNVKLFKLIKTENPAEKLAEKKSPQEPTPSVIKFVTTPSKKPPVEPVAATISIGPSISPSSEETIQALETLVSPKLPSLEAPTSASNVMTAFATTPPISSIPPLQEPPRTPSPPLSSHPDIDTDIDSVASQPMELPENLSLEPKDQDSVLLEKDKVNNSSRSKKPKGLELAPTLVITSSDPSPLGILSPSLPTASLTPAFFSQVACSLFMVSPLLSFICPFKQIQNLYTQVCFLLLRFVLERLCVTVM
# Procedure, shortened: as §1
# [3] = molecular target: T3, ETV2 (Homo sapiens, UniProt O00321 1-342); settings: protein: recombinant; tags: N-terminal GST; dsDNA, one strand shown
# T3 sequence: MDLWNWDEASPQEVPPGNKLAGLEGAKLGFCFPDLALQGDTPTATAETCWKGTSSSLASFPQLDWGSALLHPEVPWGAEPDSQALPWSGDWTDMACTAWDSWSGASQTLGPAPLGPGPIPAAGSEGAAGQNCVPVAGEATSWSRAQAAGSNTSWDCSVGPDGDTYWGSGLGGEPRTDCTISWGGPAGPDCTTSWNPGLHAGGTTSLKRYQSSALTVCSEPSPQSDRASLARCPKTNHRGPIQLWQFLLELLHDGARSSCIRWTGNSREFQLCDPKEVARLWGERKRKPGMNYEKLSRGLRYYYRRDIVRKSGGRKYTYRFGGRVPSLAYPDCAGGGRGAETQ
# Procedure, shortened: as §1
# [4] = molecular target: T4, ELF3 (Homo sapiens, UniProt P78545 1-371); settings: protein: recombinant; tags: N-terminal GST; dsDNA, one strand shown
# T4 sequence: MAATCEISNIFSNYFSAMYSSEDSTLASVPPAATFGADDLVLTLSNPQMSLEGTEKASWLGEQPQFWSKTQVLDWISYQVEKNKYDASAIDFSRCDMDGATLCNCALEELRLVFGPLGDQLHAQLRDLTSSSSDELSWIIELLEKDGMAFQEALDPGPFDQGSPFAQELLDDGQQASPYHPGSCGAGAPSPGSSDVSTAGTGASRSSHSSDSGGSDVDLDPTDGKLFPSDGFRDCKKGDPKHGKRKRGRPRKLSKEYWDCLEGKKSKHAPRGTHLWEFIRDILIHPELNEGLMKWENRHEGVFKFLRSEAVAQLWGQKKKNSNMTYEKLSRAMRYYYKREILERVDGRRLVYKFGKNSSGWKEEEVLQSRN
# Procedure, shortened: as §1
# [5] = molecular target: ETV1 (Homo sapiens, UniProt P50549 1-477); settings: protein: recombinant; tags: N-terminal GST; dsDNA, one strand shown
# Sequence of ETV1 (P50549 whole entry): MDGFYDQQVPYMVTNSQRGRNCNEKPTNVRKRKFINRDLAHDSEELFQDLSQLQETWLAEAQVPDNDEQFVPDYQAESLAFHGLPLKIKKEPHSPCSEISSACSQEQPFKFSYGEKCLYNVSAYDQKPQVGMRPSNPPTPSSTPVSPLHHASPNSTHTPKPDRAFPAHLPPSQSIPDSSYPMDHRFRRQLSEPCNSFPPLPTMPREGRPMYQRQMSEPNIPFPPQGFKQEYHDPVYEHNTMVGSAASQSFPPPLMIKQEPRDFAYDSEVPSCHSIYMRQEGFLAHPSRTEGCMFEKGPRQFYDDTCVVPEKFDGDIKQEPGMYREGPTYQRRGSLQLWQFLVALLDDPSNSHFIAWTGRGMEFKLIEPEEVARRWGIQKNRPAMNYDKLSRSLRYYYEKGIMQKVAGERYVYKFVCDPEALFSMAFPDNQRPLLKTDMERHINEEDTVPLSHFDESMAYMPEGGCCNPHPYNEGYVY
# Procedure, shortened: as §1
# [6] = molecular target: T5, ERF (Homo sapiens, UniProt P50548 1-548); settings: protein: recombinant; tags: N-terminal GST; dsDNA, one strand shown
# T5 sequence: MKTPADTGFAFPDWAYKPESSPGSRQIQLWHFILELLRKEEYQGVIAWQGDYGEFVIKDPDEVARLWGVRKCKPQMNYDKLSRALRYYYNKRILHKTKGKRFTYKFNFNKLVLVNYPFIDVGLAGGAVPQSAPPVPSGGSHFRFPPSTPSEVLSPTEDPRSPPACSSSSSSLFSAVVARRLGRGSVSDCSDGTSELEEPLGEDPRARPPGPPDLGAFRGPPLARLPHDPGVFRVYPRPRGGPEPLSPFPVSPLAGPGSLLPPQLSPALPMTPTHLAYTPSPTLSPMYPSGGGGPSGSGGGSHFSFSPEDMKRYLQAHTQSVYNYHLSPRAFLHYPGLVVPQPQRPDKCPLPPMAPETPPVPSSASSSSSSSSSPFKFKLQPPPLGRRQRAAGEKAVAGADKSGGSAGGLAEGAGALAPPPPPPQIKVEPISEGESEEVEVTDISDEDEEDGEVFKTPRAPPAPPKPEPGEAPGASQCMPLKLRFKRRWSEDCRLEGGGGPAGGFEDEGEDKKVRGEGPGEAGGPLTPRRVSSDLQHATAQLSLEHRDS
# Procedure, shortened: as §1
# [7] = molecular target: T6, ETV3L (Homo sapiens, UniProt Q6ZN32 1-361); settings: protein: recombinant; tags: N-terminal GST; dsDNA, one strand shown
# T6 sequence: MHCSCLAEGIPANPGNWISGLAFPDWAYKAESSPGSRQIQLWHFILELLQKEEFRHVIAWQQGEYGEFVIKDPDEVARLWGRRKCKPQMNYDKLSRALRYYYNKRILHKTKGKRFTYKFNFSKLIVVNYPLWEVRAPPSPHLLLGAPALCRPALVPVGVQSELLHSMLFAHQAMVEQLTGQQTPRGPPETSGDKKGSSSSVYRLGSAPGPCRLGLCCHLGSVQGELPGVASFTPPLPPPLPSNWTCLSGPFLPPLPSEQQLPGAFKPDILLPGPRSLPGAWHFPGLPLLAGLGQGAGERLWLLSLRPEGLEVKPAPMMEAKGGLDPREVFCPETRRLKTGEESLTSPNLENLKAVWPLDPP
# Procedure, shortened: as §1
# [8] = molecular target: T7, SPDEF (Homo sapiens, UniProt O95238 1-335); settings: protein: recombinant; tags: N-terminal GST; dsDNA, one strand shown
# T7 sequence: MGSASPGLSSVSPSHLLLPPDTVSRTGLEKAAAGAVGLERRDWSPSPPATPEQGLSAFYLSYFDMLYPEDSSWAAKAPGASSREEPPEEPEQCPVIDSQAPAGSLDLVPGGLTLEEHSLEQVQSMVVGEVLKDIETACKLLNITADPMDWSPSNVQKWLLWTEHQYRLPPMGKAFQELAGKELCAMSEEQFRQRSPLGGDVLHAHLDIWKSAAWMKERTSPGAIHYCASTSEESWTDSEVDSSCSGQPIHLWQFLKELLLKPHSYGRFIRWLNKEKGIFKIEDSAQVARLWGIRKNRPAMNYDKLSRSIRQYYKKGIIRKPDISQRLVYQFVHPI
# Procedure, shortened: as §1
# [9] = molecular target: HSF1 (Homo sapiens, UniProt Q00613 1-529); settings: protein: recombinant; tags: N-terminal GST; chain copies: 3; dsDNA, one strand shown
# Sequence of HSF1 (Q00613 whole entry): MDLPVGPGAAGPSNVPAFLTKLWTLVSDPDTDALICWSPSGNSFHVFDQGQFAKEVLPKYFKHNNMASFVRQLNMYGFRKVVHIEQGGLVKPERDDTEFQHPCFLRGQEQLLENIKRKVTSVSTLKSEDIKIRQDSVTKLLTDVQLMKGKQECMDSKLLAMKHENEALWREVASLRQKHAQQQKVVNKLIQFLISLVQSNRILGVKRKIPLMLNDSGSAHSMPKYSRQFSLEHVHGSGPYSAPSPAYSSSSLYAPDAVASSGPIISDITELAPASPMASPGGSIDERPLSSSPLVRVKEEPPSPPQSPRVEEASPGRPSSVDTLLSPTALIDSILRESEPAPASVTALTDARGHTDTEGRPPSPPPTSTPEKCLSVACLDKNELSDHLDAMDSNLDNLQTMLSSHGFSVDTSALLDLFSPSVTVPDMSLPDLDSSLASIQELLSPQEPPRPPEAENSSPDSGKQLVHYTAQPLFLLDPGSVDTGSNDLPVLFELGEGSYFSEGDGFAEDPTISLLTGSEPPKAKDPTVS
# Procedure, shortened: as §1
# [10] = molecular target: SPI1 (Homo sapiens, UniProt P17947 1-270); settings: protein: recombinant; tags: N-terminal GST; dsDNA, one strand shown
# Procedure, shortened: as §1
# [11] = molecular target: T8, ELK3 (Homo sapiens, UniProt P41970 1-407); settings: protein: recombinant; tags: N-terminal GST; dsDNA, one strand shown
# T8 sequence: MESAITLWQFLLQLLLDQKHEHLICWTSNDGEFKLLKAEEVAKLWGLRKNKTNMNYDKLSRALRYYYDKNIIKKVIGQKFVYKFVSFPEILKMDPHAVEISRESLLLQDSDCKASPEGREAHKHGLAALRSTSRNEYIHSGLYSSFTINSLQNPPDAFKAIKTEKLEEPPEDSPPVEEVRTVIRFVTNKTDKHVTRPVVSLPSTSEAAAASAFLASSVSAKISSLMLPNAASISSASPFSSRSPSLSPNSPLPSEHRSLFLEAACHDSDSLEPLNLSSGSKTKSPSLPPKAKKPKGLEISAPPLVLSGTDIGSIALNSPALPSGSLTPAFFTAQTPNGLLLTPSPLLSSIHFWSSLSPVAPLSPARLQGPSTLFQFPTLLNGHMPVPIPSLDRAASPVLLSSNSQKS
# Procedure, shortened: as §1
# [12] = molecular target: T9, ETV7 (Homo sapiens, UniProt Q9Y603 1-341); settings: protein: recombinant; tags: N-terminal GST; dsDNA, one strand shown
# T9 sequence: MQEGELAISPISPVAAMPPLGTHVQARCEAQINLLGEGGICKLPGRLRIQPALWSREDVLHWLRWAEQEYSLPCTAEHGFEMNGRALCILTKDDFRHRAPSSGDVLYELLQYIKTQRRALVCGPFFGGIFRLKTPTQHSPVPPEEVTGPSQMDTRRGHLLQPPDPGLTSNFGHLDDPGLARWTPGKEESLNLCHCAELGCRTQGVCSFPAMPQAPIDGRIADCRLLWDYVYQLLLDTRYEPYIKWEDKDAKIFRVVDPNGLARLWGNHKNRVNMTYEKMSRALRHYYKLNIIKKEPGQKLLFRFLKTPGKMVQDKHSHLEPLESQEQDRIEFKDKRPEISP
# Procedure, shortened: as §1
# [13] = molecular target: T10, ELF5 (Homo sapiens, UniProt Q9UKW6-2 1-255); settings: protein: recombinant; tags: N-terminal GST; dsDNA, one strand shown
# T10 sequence: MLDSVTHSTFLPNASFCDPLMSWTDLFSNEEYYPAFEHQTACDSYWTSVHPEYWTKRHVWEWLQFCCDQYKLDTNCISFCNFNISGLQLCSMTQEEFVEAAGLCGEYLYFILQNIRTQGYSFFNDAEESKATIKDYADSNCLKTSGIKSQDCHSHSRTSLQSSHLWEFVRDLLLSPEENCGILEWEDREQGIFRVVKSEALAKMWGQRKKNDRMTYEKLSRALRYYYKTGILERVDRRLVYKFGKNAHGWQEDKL
# Procedure, shortened: as §1
# [14] = molecular target: ETV6 (Homo sapiens, UniProt P41212 1-452); settings: protein: recombinant; tags: N-terminal GST; dsDNA, one strand shown
# Sequence of ETV6 (P41212 whole entry): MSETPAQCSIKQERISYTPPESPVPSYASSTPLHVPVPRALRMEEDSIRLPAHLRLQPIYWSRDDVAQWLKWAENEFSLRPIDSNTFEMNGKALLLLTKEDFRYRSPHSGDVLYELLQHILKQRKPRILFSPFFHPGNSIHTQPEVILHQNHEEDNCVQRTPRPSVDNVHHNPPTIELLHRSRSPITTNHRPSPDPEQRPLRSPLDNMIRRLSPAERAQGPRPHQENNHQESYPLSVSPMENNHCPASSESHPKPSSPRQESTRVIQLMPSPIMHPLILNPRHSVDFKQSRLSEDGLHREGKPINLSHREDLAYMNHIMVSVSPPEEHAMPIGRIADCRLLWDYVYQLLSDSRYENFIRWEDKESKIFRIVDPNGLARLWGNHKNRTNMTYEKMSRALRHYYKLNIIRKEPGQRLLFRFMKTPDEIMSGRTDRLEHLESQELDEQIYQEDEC
# Procedure, shortened: as §1
sequence,measurement,setting,value
TCGTTG,binding signal,[1],"1.01 fold enrichment (6-mer frequency, TF over GST control)"
same,binding signal,[2],"1.1 fold enrichment (6-mer frequency, TF over GST control)"
same,binding signal,[3],"1.19 fold enrichment (6-mer frequency, TF over GST control)"
same,binding signal,[4],"1.07 fold enrichment (6-mer frequency, TF over GST control)"
same,binding signal,[5],"1.02 fold enrichment (6-mer frequency, TF over GST control)"
same,binding signal,[6],"1.03 fold enrichment (6-mer frequency, TF over GST control)"
same,binding signal,[7],"1.1 fold enrichment (6-mer frequency, TF over GST control)"
same,binding signal,[8],"1.01 fold enrichment (6-mer frequency, TF over GST control)"
GAGAAT,binding signal,[9],"1.44 fold enrichment (6-mer frequency, TF over GST control)"
AGTTGC,binding signal,[1],"1.04 fold enrichment (6-mer frequency, TF over GST control)"
same,binding signal,[10],"1.07 fold enrichment (6-mer frequency, TF over GST control)"
same,binding signal,[11],"1.03 fold enrichment (6-mer frequency, TF over GST control)"
same,binding signal,[2],"1.02 fold enrichment (6-mer frequency, TF over GST control)"
same,binding signal,[7],"1.01 fold enrichment (6-mer frequency, TF over GST control)"
same,binding signal,[12],"1.11 fold enrichment (6-mer frequency, TF over GST control)"
same,binding signal,[13],"1.02 fold enrichment (6-mer frequency, TF over GST control)"
same,binding signal,[14],"1.03 fold enrichment (6-mer frequency, TF over GST control)"
